Test in all cases: DAPPL (digital affinity profiling via proximity ligation, sequencing); 10 mM Tris-HCl pH 7.5, 50 mM NaCl, 1 mM DTT, 4% glycerol, room temperature, 30 min; GST-TFs on glutathione beads, 16-mer random dsDNA library, 0.1% formaldehyde crosslink after washing; high values mean tight binding
Settings in all cases: protein: recombinant; tags: N-terminal GST; dsDNA, one strand shown

For test [1], the target named is T1, FLI1 (Homo sapiens, UniProt Q01543 1-452).
T1 sequence: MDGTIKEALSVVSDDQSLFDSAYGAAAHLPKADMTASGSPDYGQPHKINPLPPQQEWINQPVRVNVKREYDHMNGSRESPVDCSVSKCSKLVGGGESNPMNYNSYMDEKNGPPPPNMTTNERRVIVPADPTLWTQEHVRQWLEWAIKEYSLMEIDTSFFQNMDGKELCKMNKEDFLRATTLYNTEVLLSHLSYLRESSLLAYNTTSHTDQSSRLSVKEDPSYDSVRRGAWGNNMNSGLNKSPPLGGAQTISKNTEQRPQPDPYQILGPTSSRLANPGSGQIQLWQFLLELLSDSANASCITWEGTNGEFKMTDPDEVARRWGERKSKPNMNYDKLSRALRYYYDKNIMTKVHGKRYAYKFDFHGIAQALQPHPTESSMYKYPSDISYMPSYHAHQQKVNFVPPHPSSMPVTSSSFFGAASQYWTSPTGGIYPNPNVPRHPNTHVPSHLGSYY
The procedure, abridged: (§1)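 A tag-only sample was pooled with DNA-barcoded human transcription factors that had been expressed in yeast as GST fusions and captured on glutathione beads. The pools were incubated for 30 min at room temperature with 200 nmole of a random double-stranded 16-mer DNA library in Tris/NaCl/DTT/glycerol buffer, then washed, crosslinked with 0.1% formaldehyde, proximity-ligated (BsaI/T4 ligase, 1 h, 37 °C), PCR-amplified and sequenced on an Illumina NextSeq500. Binding signal is each hexamer's read frequency for a factor divided by its frequency for the tag-only sample.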

The target in test [2] is T2, ELK1 (Homo sapiens, UniProt P19419 1-428).
T2 sequence: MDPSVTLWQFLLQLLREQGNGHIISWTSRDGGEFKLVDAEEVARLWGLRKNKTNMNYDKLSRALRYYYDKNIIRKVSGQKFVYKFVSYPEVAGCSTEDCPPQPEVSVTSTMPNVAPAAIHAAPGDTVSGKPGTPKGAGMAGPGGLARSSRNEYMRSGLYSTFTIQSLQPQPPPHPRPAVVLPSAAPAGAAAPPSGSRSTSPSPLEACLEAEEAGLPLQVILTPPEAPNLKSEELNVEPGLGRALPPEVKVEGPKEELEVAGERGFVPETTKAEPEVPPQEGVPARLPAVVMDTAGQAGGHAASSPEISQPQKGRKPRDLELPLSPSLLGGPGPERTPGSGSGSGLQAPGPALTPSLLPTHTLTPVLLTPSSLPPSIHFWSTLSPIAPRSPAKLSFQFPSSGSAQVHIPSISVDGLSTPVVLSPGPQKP
A digest of the protocol:
as §1

Test [3] concerns the target T3, GABPA (Homo sapiens, UniProt Q06546 1-454).
T3 sequence: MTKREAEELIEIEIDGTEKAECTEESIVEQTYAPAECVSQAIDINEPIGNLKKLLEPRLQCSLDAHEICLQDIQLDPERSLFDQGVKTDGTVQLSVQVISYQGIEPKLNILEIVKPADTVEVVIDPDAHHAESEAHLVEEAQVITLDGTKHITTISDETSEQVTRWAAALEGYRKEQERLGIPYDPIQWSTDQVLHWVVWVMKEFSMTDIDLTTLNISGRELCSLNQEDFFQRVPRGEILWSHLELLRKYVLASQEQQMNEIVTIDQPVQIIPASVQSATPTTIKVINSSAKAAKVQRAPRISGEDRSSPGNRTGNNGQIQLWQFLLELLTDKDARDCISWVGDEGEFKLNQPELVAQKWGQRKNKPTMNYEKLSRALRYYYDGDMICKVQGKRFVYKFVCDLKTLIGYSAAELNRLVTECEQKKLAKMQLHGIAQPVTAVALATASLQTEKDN
The procedure, abridged:
as §1

For test [4], the target named is T4, ERG (Homo sapiens, UniProt P11308 1-479).
T4 sequence: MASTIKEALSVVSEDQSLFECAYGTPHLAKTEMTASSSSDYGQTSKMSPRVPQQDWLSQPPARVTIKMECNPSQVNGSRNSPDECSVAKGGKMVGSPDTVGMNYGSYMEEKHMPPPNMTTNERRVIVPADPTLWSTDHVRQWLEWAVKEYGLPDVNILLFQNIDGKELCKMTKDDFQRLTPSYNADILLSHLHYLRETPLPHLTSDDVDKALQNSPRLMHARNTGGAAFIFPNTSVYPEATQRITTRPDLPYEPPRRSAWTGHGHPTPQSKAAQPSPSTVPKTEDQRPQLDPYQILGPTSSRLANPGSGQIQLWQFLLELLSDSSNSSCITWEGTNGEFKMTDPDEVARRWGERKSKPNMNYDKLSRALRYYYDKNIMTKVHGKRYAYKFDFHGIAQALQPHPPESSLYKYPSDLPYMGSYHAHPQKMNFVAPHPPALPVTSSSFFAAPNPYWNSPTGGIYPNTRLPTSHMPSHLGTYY
A digest of the protocol: as §1

For test [5], the target named is ELF1 (Homo sapiens, UniProt P32519 1-619). The procedure, abridged: as §1
Test [6] concerns the target T5, EHF (Homo sapiens, UniProt Q9NZC4 1-300).
T5 sequence: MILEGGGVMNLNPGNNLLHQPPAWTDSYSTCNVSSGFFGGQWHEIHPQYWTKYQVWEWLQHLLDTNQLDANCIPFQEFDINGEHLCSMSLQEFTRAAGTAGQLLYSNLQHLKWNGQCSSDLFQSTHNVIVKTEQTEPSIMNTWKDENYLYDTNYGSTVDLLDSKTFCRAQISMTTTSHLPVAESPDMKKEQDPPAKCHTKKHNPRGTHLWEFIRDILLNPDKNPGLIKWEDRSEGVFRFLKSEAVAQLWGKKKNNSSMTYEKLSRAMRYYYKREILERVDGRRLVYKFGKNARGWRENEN
A digest of the protocol: as §1

Test [7] addresses SPI1 (Homo sapiens, UniProt P17947 1-270). A digest of the protocol: as §1
Test [8] deals with SPIB (Homo sapiens, UniProt Q01892 1-262). The procedure, abridged: as §1
Test [9] addresses T6, ELK3 (Homo sapiens, UniProt P41970 1-407).
T6 sequence: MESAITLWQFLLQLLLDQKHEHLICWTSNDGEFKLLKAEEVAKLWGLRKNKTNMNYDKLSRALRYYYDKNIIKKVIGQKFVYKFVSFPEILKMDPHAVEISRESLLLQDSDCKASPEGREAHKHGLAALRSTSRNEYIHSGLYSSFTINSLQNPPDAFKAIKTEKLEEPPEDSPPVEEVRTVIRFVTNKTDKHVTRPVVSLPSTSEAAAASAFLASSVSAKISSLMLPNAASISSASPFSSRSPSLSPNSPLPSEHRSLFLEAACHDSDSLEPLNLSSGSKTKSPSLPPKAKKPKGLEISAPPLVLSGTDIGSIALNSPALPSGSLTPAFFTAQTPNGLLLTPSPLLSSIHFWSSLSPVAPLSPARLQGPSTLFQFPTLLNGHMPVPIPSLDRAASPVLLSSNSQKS
A digest of the protocol: as §1

In publication PMC7862700, “An all-to-all approach to the identification of sequence-specific readers for epigenetic DNA modifications on cytosine” one finds binding signal data, which are given here for seven sequences.

SPIB, sequence (Q01892 whole entry): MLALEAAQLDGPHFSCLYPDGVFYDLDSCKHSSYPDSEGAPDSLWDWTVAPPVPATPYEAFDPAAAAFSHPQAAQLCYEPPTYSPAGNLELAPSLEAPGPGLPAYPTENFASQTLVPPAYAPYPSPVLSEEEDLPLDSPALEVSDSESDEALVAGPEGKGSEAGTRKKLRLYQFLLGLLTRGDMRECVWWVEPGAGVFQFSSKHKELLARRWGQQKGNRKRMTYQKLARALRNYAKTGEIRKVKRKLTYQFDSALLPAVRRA
ELF1, sequence (P32519 whole entry): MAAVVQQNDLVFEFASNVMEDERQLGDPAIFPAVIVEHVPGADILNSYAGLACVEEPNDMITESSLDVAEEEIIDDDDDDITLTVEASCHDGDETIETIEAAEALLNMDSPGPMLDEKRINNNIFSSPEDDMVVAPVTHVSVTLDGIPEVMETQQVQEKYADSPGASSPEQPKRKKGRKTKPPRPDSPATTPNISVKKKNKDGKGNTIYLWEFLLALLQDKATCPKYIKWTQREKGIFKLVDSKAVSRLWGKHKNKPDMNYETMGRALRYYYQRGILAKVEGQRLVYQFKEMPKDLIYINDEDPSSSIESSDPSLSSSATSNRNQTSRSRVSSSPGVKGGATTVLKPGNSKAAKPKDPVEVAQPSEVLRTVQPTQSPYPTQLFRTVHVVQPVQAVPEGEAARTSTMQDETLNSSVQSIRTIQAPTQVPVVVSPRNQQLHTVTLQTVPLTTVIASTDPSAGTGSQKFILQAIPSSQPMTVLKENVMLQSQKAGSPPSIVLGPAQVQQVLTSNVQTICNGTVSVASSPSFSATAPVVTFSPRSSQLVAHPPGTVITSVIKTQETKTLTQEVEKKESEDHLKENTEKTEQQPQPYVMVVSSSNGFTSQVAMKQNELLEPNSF

Consider TTGCTA, for which the binding signal was 1.38 fold enrichment (6-mer frequency, TF over GST control) in [1]; 1.27 fold enrichment (6-mer frequency, TF over GST control) in test [2]; 1.27 fold enrichment (6-mer frequency, TF over GST control) in test [3]; 1.26 fold enrichment (6-mer frequency, TF over GST control) in test [4]; 1.3 fold enrichment (6-mer frequency, TF over GST control) in test [5]; 1.33 fold enrichment (6-mer frequency, TF over GST control) in test [6]. The binding signal in test [7] was 1.31 fold enrichment (6-mer frequency, TF over GST control); in test [8] it was 1.37 fold enrichment (6-mer frequency, TF over GST control); in test [9], 1.33 fold enrichment (6-mer frequency, TF over GST control).

As for TCGCCG, the binding signal in test [1] is 1.14 fold enrichment (6-mer frequency, TF over GST control); in [2], 1.24 fold enrichment (6-mer frequency, TF over GST control); in [3], 1.27 fold enrichment (6-mer frequency, TF over GST control); in test [4] it was 1.24 fold enrichment (6-mer frequency, TF over GST control); in [5], 1.23 fold enrichment (6-mer frequency, TF over GST control); in test [6] it was 1.34 fold enrichment (6-mer frequency, TF over GST control). For the same sequence, the binding signal in test [7] is 1.14 fold enrichment (6-mer frequency, TF over GST control); in test [8], 1.16 fold enrichment (6-mer frequency, TF over GST control); in test [9], 1.16 fold enrichment (6-mer frequency, TF over GST control).

Take CAGGAT: the binding signal is 1.23 fold enrichment (6-mer frequency, TF over GST control) in test [1]; 1.16 fold enrichment (6-mer frequency, TF over GST control) in [2]; 1.13 fold enrichment (6-mer frequency, TF over GST control) in test [3]; 1.2 fold enrichment (6-mer frequency, TF over GST control) in [4]; 1.14 fold enrichment (6-mer frequency, TF over GST control) in test [5]; 1.19 fold enrichment (6-mer frequency, TF over GST control) in test [6]. Also, the binding signal in test [7] is 1.1 fold enrichment (6-mer frequency, TF over GST control); in [8] it was 1.29 fold enrichment (6-mer frequency, TF over GST control); in test [9] it was 1.04 fold enrichment (6-mer frequency, TF over GST control).

For CACCAA, the binding signal is 1.02 fold enrichment (6-mer frequency, TF over GST control) in [1]; 1.16 fold enrichment (6-mer frequency, TF over GST control) in [2]; 1.03 fold enrichment (6-mer frequency, TF over GST control) in [3]; 1.07 fold enrichment (6-mer frequency, TF over GST control) in test [4]; 1.12 fold enrichment (6-mer frequency, TF over GST control) in test [5]; 1.06 fold enrichment (6-mer frequency, TF over GST control) in test [6]. The binding signal in test [7] is 1.07 fold enrichment (6-mer frequency, TF over GST control); in [8], 1.04 fold enrichment (6-mer frequency, TF over GST control); in test [9] it was 1.15 fold enrichment (6-mer frequency, TF over GST control).

Consider TGGTAC, for which the binding signal in test [1] is 1.18 fold enrichment (6-mer frequency, TF over GST control); in [2], 1.23 fold enrichment (6-mer frequency, TF over GST control); in test [3] it was 1.13 fold enrichment (6-mer frequency, TF over GST control); in [4] it was 1.15 fold enrichment (6-mer frequency, TF over GST control); in test [5], 1.17 fold enrichment (6-mer frequency, TF over GST control); in [6], 1.13 fold enrichment (6-mer frequency, TF over GST control). Moreover, the binding signal in test [7] is 1.12 fold enrichment (6-mer frequency, TF over GST control); in test [8], 1.27 fold enrichment (6-mer frequency, TF over GST control); in test [9], 1.07 fold enrichment (6-mer frequency, TF over GST control).

Turning to GCTCAT, the binding signal in test [1] is 1.23 fold enrichment (6-mer frequency, TF over GST control); in test [2], 1.29 fold enrichment (6-mer frequency, TF over GST control); in [3] it was 1.23 fold enrichment (6-mer frequency, TF over GST control); in test [4] it was 1.32 fold enrichment (6-mer frequency, TF over GST control); in test [5], 1.36 fold enrichment (6-mer frequency, TF over GST control); in [6], 1.26 fold enrichment (6-mer frequency, TF over GST control). Further, the binding signal in test [7] was 1.21 fold enrichment (6-mer frequency, TF over GST control); in [8], 1.31 fold enrichment (6-mer frequency, TF over GST control); in [9] it was 1.16 fold enrichment (6-mer frequency, TF over GST control).

Consider TTGCAA, for which the binding signal is 1.14 fold enrichment (6-mer frequency, TF over GST control) in test [1]; 1.28 fold enrichment (6-mer frequency, TF over GST control) in test [2]; 1.2 fold enrichment (6-mer frequency, TF over GST control) in test [3]; 1.08 fold enrichment (6-mer frequency, TF over GST control) in test [4]; 1.18 fold enrichment (6-mer frequency, TF over GST control) in test [5]; 1.2 fold enrichment (6-mer frequency, TF over GST control) in test [6]. Further, the binding signal was 1.04 fold enrichment (6-mer frequency, TF over GST control) in [7]; 1.15 fold enrichment (6-mer frequency, TF over GST control) in [8]; 1.29 fold enrichment (6-mer frequency, TF over GST control) in test [9].
